# Changes are numbered by the printed parent chain; changes in the protein carry UniProt numbers. In all, about 16,000 sequences were measured (“ka relative to ugcaugu”: median about 0.0091, highest 2% from about 0.032 on). Many of the other results were omitted from the sample, so the highest values are more common in it than they were.
# T1: RBFOX1 RRM (Homo sapiens, UniProt Q9NWB1 109-208)
# T1 sequence: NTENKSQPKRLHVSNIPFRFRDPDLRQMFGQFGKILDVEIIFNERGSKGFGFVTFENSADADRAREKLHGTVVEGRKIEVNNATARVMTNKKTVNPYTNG
# B1: UCUCUCC (DNA:RNA)
# RNA: GGGAGACCGGAAUUCAGAUUGUCCUCUCUCCUUAAAUCCCGUCGUAGCCACCA
# DNA 1: CAATCTGAATTCCGGTCTCCC
# DNA 2: TGGTGGCTACGACGGGATT
# B2: GACACAG (DNA:RNA)
# RNA: GGGAGACCGGAAUUCAGAUUGUCCGACACAGUUAAAUCCCGUCGUAGCCACCA
# DNA 1: CAATCTGAATTCCGGTCTCCC
# DNA 2: TGGTGGCTACGACGGGATT
# B3: UCUUGGG (DNA:RNA)
# RNA: B1 RNA with C28U, U29G, C30G, C31G
# DNA 1: CAATCTGAATTCCGGTCTCCC
# DNA 2: TGGTGGCTACGACGGGATT
# B4: UCCGCCC (DNA:RNA)
# RNA: B1 RNA with U27C, C28G, U29C
# DNA 1: CAATCTGAATTCCGGTCTCCC
# DNA 2: TGGTGGCTACGACGGGATT
# B5: CCGCAGG (DNA:RNA)
# RNA: B1 RNA with U25C, U27G, U29A, C30G, C31G
# DNA 1: CAATCTGAATTCCGGTCTCCC
# DNA 2: TGGTGGCTACGACGGGATT
# B6: UGCUACU (DNA:RNA)
# RNA: B1 RNA with C26G, U27C, C28U, U29A, C31U
# DNA 1: CAATCTGAATTCCGGTCTCCC
# DNA 2: TGGTGGCTACGACGGGATT
# B7: GGCCACG (DNA:RNA)
# RNA: B2 RNA with A26G, A28C, C29A, A30C
# DNA 1: CAATCTGAATTCCGGTCTCCC
# DNA 2: TGGTGGCTACGACGGGATT
# B8: CGGCACG (DNA:RNA)
# RNA: B1 RNA with U25C, C26G, U27G, U29A, C31G
# DNA 1: CAATCTGAATTCCGGTCTCCC
# DNA 2: TGGTGGCTACGACGGGATT
# B9: GGCACCG (DNA:RNA)
# RNA: B2 RNA with A26G, A30C
# DNA 1: CAATCTGAATTCCGGTCTCCC
# DNA 2: TGGTGGCTACGACGGGATT
# B10: CUGGCGG (DNA:RNA)
# RNA: B2 RNA with G25C, A26U, C27G, A28G, A30G
# DNA 1: CAATCTGAATTCCGGTCTCCC
# DNA 2: TGGTGGCTACGACGGGATT
# B11: UGGCGGU (DNA:RNA)
# RNA: B1 RNA with C26G, U27G, U29G, C30G, C31U
# DNA 1: CAATCTGAATTCCGGTCTCCC
# DNA 2: TGGTGGCTACGACGGGATT
# B12: UGGCGCU (DNA:RNA)
# RNA: B1 RNA with C26G, U27G, U29G, C31U
# DNA 1: CAATCTGAATTCCGGTCTCCC
# DNA 2: TGGTGGCTACGACGGGATT
# B13: UGGGCGG (DNA:RNA)
# RNA: B2 RNA with G25U, A26G, C27G, A28G, A30G
# DNA 1: CAATCTGAATTCCGGTCTCCC
# DNA 2: TGGTGGCTACGACGGGATT
# B14: CUGGCGC (DNA:RNA)
# RNA: B2 RNA with G25C, A26U, C27G, A28G, A30G, G31C
# DNA 1: CAATCTGAATTCCGGTCTCCC
# DNA 2: TGGTGGCTACGACGGGATT
# B15: UGGGCGC (DNA:RNA)
# RNA: B1 RNA with C26G, U27G, C28G, U29C, C30G
# DNA 1: CAATCTGAATTCCGGTCTCCC
# DNA 2: TGGTGGCTACGACGGGATT
# B16: CAGCUCC (DNA:RNA)
# RNA: B1 RNA with U25C, C26A, U27G
# DNA 1: CAATCTGAATTCCGGTCTCCC
# DNA 2: TGGTGGCTACGACGGGATT
# B17: AGACUGC (DNA:RNA)
# RNA: B1 RNA with U25A, C26G, U27A, C30G
# DNA 1: CAATCTGAATTCCGGTCTCCC
# DNA 2: TGGTGGCTACGACGGGATT
# B18: AGGGAGG (DNA:RNA)
# RNA: B2 RNA with G25A, A26G, C27G, A28G, C29A, A30G
# DNA 1: CAATCTGAATTCCGGTCTCCC
# DNA 2: TGGTGGCTACGACGGGATT
# B19: AAGUGUC (DNA:RNA)
# RNA: B2 RNA with G25A, C27G, A28U, C29G, A30U, G31C
# DNA 1: CAATCTGAATTCCGGTCTCCC
# DNA 2: TGGTGGCTACGACGGGATT
# B20: UGAGCAU (DNA:RNA)
# RNA: B2 RNA with G25U, A26G, C27A, A28G, G31U
# DNA 1: CAATCTGAATTCCGGTCTCCC
# DNA 2: TGGTGGCTACGACGGGATT
# B21: UCAUGUU (DNA:RNA)
# RNA: B1 RNA with U27A, C28U, U29G, C30U, C31U
# DNA 1: CAATCTGAATTCCGGTCTCCC
# DNA 2: TGGTGGCTACGACGGGATT
# B22: GCUGUUA (DNA:RNA)
# RNA: B1 RNA with U25G, C28G, C30U, C31A
# DNA 1: CAATCTGAATTCCGGTCTCCC
# DNA 2: TGGTGGCTACGACGGGATT
# B23: GGCGCCG (DNA:RNA)
# RNA: B2 RNA with A26G, A28G, A30C
# DNA 1: CAATCTGAATTCCGGTCTCCC
# DNA 2: TGGTGGCTACGACGGGATT
# B24: CACCGGA (DNA:RNA)
# RNA: B2 RNA with G25C, A28C, C29G, A30G, G31A
# DNA 1: CAATCTGAATTCCGGTCTCCC
# DNA 2: TGGTGGCTACGACGGGATT
# B25: CGGAUAG (DNA:RNA)
# RNA: B2 RNA with G25C, A26G, C27G, C29U
# DNA 1: CAATCTGAATTCCGGTCTCCC
# DNA 2: TGGTGGCTACGACGGGATT
# B26: GGGAUUG (DNA:RNA)
# RNA: B2 RNA with A26G, C27G, C29U, A30U
# DNA 1: CAATCTGAATTCCGGTCTCCC
# DNA 2: TGGTGGCTACGACGGGATT
# B27: GGAUAGU (DNA:RNA)
# RNA: B2 RNA with A26G, C27A, A28U, C29A, A30G, G31U
# DNA 1: CAATCTGAATTCCGGTCTCCC
# DNA 2: TGGTGGCTACGACGGGATT
# B28: GUCCGGA (DNA:RNA)
# RNA: B2 RNA with A26U, A28C, C29G, A30G, G31A
# DNA 1: CAATCTGAATTCCGGTCTCCC
# DNA 2: TGGTGGCTACGACGGGATT
# B29: GUCGGAU (DNA:RNA)
# RNA: B2 RNA with A26U, A28G, C29G, G31U
# DNA 1: CAATCTGAATTCCGGTCTCCC
# DNA 2: TGGTGGCTACGACGGGATT
# B30: GUCGGGA (DNA:RNA)
# RNA: B2 RNA with A26U, A28G, C29G, A30G, G31A
# DNA 1: CAATCTGAATTCCGGTCTCCC
# DNA 2: TGGTGGCTACGACGGGATT
# B31: GGGGGGA (DNA:RNA)
# RNA: B2 RNA with A26G, C27G, A28G, C29G, A30G, G31A
# DNA 1: CAATCTGAATTCCGGTCTCCC
# DNA 2: TGGTGGCTACGACGGGATT
# B32: CGGAUUG (DNA:RNA)
# RNA: B2 RNA with G25C, A26G, C27G, C29U, A30U
# DNA 1: CAATCTGAATTCCGGTCTCCC
# DNA 2: TGGTGGCTACGACGGGATT
# B33: GGGAUAG (DNA:RNA)
# RNA: B2 RNA with A26G, C27G, C29U
# DNA 1: CAATCTGAATTCCGGTCTCCC
# DNA 2: TGGTGGCTACGACGGGATT
# B34: GGAUUUG (DNA:RNA)
# RNA: B2 RNA with A26G, C27A, A28U, C29U, A30U
# DNA 1: CAATCTGAATTCCGGTCTCCC
# DNA 2: TGGTGGCTACGACGGGATT
# B35: GAAUUUG (DNA:RNA)
# RNA: B2 RNA with C27A, A28U, C29U, A30U
# DNA 1: CAATCTGAATTCCGGTCTCCC
# DNA 2: TGGTGGCTACGACGGGATT
# Target: T1, RBFOX1 RRM
# Assay: EMSA; HiTS-Eq, 1 nM pool, 10 min; buffer printed only for the single-RNA assays: 10 mM Tris pH 7.5, 150 mM NaCl, 3.4 mM EDTA, 0.001% NP-40, 30 C
# Conditions: tags: His6 N-terminal (pET28a); label: 5' 32P
# Procedure, shortened: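 Purified wild-type or mutant RbFox RRM at increasing concentrations was equilibrated with 1 nM of 5′-radiolabelled RNA carrying 7 randomized nucleotides for 10 min in 50 µL. Unbound RNA was separated by 8% native PAGE and sequenced. Relative association constants came from read-count changes of each RNA species compared with the control reaction, normalised to the cognate motif.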
row,Binder,binding signal
1,B1,0.00975 KA relative to UGCAUGU
2,B2,0.00906 KA relative to UGCAUGU
3,B3,0.00663 KA relative to UGCAUGU
4,B4,0.00894 KA relative to UGCAUGU
5,B5,0.0108 KA relative to UGCAUGU
6,B6,0.0158 KA relative to UGCAUGU
7,B7,0.00911 KA relative to UGCAUGU
8,B8,0.0377 KA relative to UGCAUGU
9,B9,0.0143 KA relative to UGCAUGU
10,B10,0.00866 KA relative to UGCAUGU
11,B11,0.0227 KA relative to UGCAUGU
12,B12,0.0198 KA relative to UGCAUGU
13,B13,0.0408 KA relative to UGCAUGU
14,B14,0.02 KA relative to UGCAUGU
15,B15,0.0335 KA relative to UGCAUGU
16,B16,0.00767 KA relative to UGCAUGU
17,B17,0.0128 KA relative to UGCAUGU
18,B18,0.0245 KA relative to UGCAUGU

row,Binder,binding signal
1,B19,0.0153 KA relative to UGCAUGU
2,B20,0.0172 KA relative to UGCAUGU
3,B21,0.0106 KA relative to UGCAUGU
4,B22,0.0113 KA relative to UGCAUGU
5,B23,0.00841 KA relative to UGCAUGU
6,B24,0.00389 KA relative to UGCAUGU
7,B25,0.0228 KA relative to UGCAUGU
8,B26,0.0593 KA relative to UGCAUGU
9,B27,0.0169 KA relative to UGCAUGU
10,B28,0.00347 KA relative to UGCAUGU
11,B29,0.00831 KA relative to UGCAUGU
12,B30,0.0117 KA relative to UGCAUGU
13,B31,0.0226 KA relative to UGCAUGU
14,B32,0.0329 KA relative to UGCAUGU
15,B33,0.0337 KA relative to UGCAUGU
16,B34,0.034 KA relative to UGCAUGU
17,B35,0.0172 KA relative to UGCAUGU

# — article PMC9911399, “Two distinct binding modes provide the RNA-binding protein RbFox with extraordinary sequence specificity”
